From the supplement of paper PMC12636033
± gives the standard deviation of the averaged measurements. In all, about 33,000 sequences were measured (“E-score (rank enrichment, -0.5 to 0.5)”: median about -0.0028, highest 2% from about 0.23 on). The full list was thinned out, with the highest values kept by preference.

The sequences below were run on 2Sb-muMax20 (muMax20 with two 1,3-bis(methyl)benzene Cys staples, A13C/A17C and Q88C/A92C, C-terminal Lys) (assay: PBM 8-mer E-score (E-score (rank enrichment, -0.5 to 0.5)); higher = stronger preferential binding).
Procedure: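 Protein binding microarray (universal PBM chip covering all 10-mers in fixed probe flanks) with chemically synthesized human Max(13-93) bHLH-LZ analogs (not full-length Max) bearing noncanonical residues (hArg, Tha, Aib, Nle at 65) and aromatic Cys staples. Read-out per 8-mer (and its reverse complement): E-score (rank-based enrichment, -0.5 to 0.5) and Z-score of median probe intensity.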

Sequence | PBM 8-mer E-score
ATTGTATA | 0.273 ± 0.017
CTATGAAA | 0.122 ± 0.039
GGGCCGGA | -0.178 ± 0.071
ATTAACAC | 0.239 ± 0.026
TACGTGGA | 0.0786 ± 0.0068
AAACGAAT | 0.0979 ± 0.067
CTGGGGAA | -0.106 ± 0.0058
TATTAAAA | 0.142 ± 0.065
AAGCGCTA | -0.041 ± 0.0066
CACAGTAG | -0.0155 ± 0.0072
CCGCCTCG | -0.04 ± 0.07
TACAATAA | 0.331 ± 0.05
AATAAAAA | 0.187 ± 0.046
ATTTAGCG | 0.0611 ± 0.079
AATAATCA | 0.0347 ± 0.023
TCCCGCCA | -0.0896 ± 0.035
ACTAGCCT | 0.134 ± 0.035
CATAATAA | 0.123 ± 0.049
CTAGTAAA | 0.11 ± 0.069
AGTTGCTA | 0.0844 ± 0.05
CACATAAA | 0.0814 ± 0.0052
GGGAATGA | 0.322 ± 0.017

Sequence | PBM 8-mer E-score
ATAAATTA | 0.307 ± 0.014
ACATACAG | 0.188 ± 0.014
ATATGAAG | -0.0272 ± 0.098
ACCGCCAC | -0.106 ± 0.0018
AATATGGG | 0.178 ± 0.024
ATAGAAAC | 0.0134 ± 0.036
ATATATAA | 0.221 ± 0.099
CACATTGG | -0.033 ± 0.038
CCAGACGC | -0.135 ± 0.041
ATTAATGA | 0.278 ± 0.055
GATGGGTA | 0.246 ± 0.021
CCAATTAA | 0.159 ± 0.045
GACCCATA | 0.23906 ± 6.4e-05
AAGCCGCC | -0.0339 ± 0.045
ACGTGATC | 0.187 ± 0.028
ACCCACCA | 0.274 ± 0.027
AATGCAAC | 0.0741 ± 0.045
ATGCCGCA | 0.0568 ± 0.0082
ACCCACGA | 0.0473 ± 0.015
TCTCCCCA | 0.164 ± 0.047
ACCTCTGA | -0.0896 ± 0.0083
GACTTTCC | -0.0524 ± 0.043

Sequence | PBM 8-mer E-score
TAGGGGCA | 0.267 ± 0.013
ATAAGGAA | -0.0755 ± 0.029
AGGGTGGC | 0.0374 ± 0.1
AGATCCAG | -0.0734 ± 0.013
TCCCCAAA | 0.372 ± 0.029
GATGGCAA | 0.242 ± 0.012
AATTCCCC | 0.162 ± 0.019
ATACACAG | 0.0629 ± 0.073
CGATTCCC | 0.142 ± 0.0041
TATAGATA | 0.213 ± 0.042
GCTACATA | -0.0387 ± 0.017
CATCCCAG | -0.121 ± 0.0081
GTGCTAAC | -0.0619 ± 0.0065
ACTACATG | 0.123 ± 0.031
AAGATACA | 0.245 ± 0.033
ACCGTGAG | -0.24 ± 0.025
GACGAGGA | -0.0396 ± 0.053
AGGAATGA | 0.00801 ± 0.012
GCCCACCC | 0.359 ± 0.045
GACATATA | 0.0756 ± 0.061
TCCATTAA | -0.0453 ± 0.043
ATCACGCC | 0.0526 ± 0.033

Sequence | PBM 8-mer E-score
GGGGCGTA | 0.15 ± 0.08
AGAAATGG | 0.251 ± 0.033
CTATTATA | 0.0823 ± 0.013
TATATTAA | 0.158 ± 0.011
GCGTGTTA | 0.0351 ± 0.018
GTAGAAAA | 0.0997 ± 0.012
GACTGTCC | -0.111 ± 0.073
TCGCAGCA | -0.185 ± 0.015
AATCACAG | -0.0581 ± 0.1
AACTGAGG | -0.066 ± 0.0013
CCACTTAA | 0.0781 ± 0.04
CAATCACA | 0.0918 ± 0.051
CAAACGGA | -0.0945 ± 0.0024
GCCCCTCA | -0.0171 ± 0.064
CATCTTGA | -0.0488 ± 0.041
GCTGTCGA | -0.165 ± 0.0033
GTGTTTTA | 0.098 ± 0.036
AAATAACA | 0.0873 ± 0.044
TACTTTCA | 0.0779 ± 0.057
CACGCGGG | 0.115 ± 0.007
